Assay results taken from PubChem BioAssay (NCATS).
Values without a mark were called inactive. Results filed as inconclusive are left out. Entries that show only a call come without a potency. The source made the active and inactive calls. Unless noted, the call rests on the fitted dose curve; in most records, active means well fitted curve in the direction sought with a large enough effect; inconclusive means small, poorly fitted or top-dose-only effect, or another doubt; inactive means no such curve, though single readings can be large; an effect the other way counts as inactive or inconclusive.

How the values were obtained:
[1] = target: Endonuclease 4 (Escherichia coli (strain K12)) (UniProt P0A6C1); assay: Counterscreen for APE1 Inhibitors: qHTS Validation Assay for Inhibitors of Endonuclease IV (AID 1708); settings: E. coli endonuclease IV, DNA cleavage fluorescence; series mostly up to 57.1 µM
In short: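 Cleavage of a quenched abasic-site DNA duplex (50 nM, 5'-TAMRA, 3'-BHQ-2) by 2 nM enzyme is followed as fluorescence increase. Compounds are preincubated with enzyme 15 min at room temperature before substrate addition.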

[2] = qHTS for differential inhibitors of proliferation of Plasmodium falciparum line 7G8 (AID 1815); settings: Plasmodium falciparum 7G8 proliferation inhibition; series mostly up to 28.7 µM;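 further: parasite growth measured after three days of incubation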; further: potency means the concentration at half of the fitted maximal effect
[3] = qHTS for differential inhibitors of proliferation of Plasmodium falciparum line GB4 (AID 1816); settings: Potency: Plasmodium falciparum GB4 proliferation inhibition; series mostly up to 28.7 µM;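 further: parasite growth measured after 72 h incubation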; further: potency means the concentration at half of the fitted maximal effect
[4] = qHTS for differential inhibitors of proliferation of Plasmodium falciparum line D10 (AID 1877); settings: series mostly up to 28.7 µM;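 further: parasites grown with compound for 72 h before DNA staining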; further: potency means the concentration at half of the fitted maximal effect
[5] = target: RecQ-like DNA helicase BLM (Homo sapiens) (UniProt P54132); assay: qHTS Validation Assay for Inhibitors of Bloom's syndrome helicase (BLM) (AID 2364); settings: BLM helicase DNA unwinding, fluorescence, in vitro; series mostly up to 57.1 µM
Sequence of RecQ-like DNA helicase BLM (Homo sapiens) (P54132 whole entry, looked up): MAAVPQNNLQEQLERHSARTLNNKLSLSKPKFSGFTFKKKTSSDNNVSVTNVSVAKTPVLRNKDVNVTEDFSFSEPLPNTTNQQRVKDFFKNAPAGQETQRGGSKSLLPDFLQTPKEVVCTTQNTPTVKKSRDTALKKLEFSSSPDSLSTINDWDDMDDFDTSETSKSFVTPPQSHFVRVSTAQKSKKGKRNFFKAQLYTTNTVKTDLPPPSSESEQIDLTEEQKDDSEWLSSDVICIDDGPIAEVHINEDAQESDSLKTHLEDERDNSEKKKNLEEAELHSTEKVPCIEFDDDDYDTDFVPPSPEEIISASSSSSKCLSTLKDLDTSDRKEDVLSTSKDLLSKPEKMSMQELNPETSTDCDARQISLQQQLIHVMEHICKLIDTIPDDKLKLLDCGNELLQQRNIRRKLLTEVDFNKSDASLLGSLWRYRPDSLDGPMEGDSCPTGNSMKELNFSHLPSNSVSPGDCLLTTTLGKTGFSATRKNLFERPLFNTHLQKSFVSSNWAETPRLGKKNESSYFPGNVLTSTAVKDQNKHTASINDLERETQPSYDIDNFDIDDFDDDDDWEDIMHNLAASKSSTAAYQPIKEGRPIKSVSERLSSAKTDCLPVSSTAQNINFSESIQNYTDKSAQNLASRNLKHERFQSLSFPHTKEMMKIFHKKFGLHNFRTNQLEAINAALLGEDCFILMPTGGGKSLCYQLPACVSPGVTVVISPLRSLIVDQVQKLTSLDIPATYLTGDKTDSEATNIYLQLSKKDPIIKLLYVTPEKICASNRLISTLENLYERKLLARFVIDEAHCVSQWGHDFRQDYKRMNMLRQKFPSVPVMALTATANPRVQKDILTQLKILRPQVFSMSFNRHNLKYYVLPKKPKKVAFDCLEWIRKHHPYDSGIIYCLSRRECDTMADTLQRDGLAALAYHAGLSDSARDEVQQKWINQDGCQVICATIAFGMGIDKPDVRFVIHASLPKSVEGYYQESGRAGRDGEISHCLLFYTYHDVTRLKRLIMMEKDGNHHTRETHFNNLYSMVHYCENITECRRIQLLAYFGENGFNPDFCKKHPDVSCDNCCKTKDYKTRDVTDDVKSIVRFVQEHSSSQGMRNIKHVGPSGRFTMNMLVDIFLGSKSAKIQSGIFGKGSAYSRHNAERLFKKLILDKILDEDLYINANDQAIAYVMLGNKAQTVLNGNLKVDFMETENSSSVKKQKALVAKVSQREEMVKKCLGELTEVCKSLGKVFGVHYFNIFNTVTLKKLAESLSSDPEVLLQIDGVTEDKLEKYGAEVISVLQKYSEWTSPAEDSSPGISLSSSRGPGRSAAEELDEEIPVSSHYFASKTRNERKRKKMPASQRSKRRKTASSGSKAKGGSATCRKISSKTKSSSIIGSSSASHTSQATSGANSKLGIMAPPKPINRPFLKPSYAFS
In short: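 50 nM BLM preincubated 15 min at room temperature with compound in pH 8.0 Tris buffer containing 2.5 ug/ml poly(dI-dC); started with 200 nM TAMRA/BHQ-2 forked duplex and 2 mM ATP (final). Unwinding read as TAMRA fluorescence increase, two reads 2 h apart.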

[6] = Validation screen for small molecules that induce DNA re-replication in SW480 colon adenocarcinoma cells (AID 504364); settings: DNA re-replication phenotype (high-content imaging); series mostly up to 46.1 µM
In short: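 SW480 cells seeded at 250 per well were exposed to compound or DMSO for 48 hr at 37 C, 5% CO2, then stained with Hoechst for 40 min. DNA content per nucleus was imaged (405 nm ex, 500-530 nm em).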

[7] = NCATS anti-infectives library activity on HEK293 viability as a counter-qHTS vs the C. elegans viability qHTS (AID 1745854); settings: HEK293 viability counter-screen; series mostly up to 41.8 µM
In short: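 HEK293 cells, 1500 per well, exposed 24 hr at 37C in 5% CO2 to compounds in a 1:5 titration, up to 41.7 uM final. Viability read as CellTiter-Glo luminescence after 10 min at room temperature.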

[8] = target: Cytochrome P450 2D6 (Homo sapiens) (UniProt P10635); assay: qHTS Assay for Inhibitors and Substrates of Cytochrome P450 2D6 (AID 891); settings: recombinant CYP2D6, luciferin-ME EGE luminescence; series mostly up to 57.1 µM; further: potency means the concentration at half of the fitted maximal effect; nearly all actives have a fitted effect of over 60% in size
Sequence of Cytochrome P450 2D6 (Homo sapiens) (P10635 whole entry, looked up): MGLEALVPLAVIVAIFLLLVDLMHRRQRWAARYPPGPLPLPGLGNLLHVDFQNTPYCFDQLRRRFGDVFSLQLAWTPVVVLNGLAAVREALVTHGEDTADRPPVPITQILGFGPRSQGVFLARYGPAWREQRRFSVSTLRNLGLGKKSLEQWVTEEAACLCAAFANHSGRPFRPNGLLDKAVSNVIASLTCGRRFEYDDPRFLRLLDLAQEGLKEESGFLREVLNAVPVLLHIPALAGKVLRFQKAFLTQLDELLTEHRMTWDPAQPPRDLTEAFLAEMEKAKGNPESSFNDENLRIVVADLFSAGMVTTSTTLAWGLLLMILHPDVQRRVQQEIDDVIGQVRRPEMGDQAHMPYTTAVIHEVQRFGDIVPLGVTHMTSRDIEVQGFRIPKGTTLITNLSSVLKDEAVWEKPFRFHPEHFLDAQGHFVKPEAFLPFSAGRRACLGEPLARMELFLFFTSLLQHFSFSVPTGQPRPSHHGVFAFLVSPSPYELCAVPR
In short: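 Human CYP2D6 (5 nM) with 30 uM Luciferin-ME EGE (at Km) in 100 mM KPO4, compound preincubated 10 min, then NADPH regeneration system for 60 min at room temperature. Luciferin read by luminescence; normalized to 1.43 uM quinidine.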

[9] = target: DNA dC->dU-editing enzyme APOBEC-3G (Homo sapiens) (UniProt Q9HC16); assay: qHTS for inhibitors of Vif-A3G interactions: Validation (AID 588379); settings: Vif-A3G protein interaction assay; series mostly up to 46.1 µM
Sequence of DNA dC->dU-editing enzyme APOBEC-3G (Homo sapiens) (Q9HC16 whole entry, looked up): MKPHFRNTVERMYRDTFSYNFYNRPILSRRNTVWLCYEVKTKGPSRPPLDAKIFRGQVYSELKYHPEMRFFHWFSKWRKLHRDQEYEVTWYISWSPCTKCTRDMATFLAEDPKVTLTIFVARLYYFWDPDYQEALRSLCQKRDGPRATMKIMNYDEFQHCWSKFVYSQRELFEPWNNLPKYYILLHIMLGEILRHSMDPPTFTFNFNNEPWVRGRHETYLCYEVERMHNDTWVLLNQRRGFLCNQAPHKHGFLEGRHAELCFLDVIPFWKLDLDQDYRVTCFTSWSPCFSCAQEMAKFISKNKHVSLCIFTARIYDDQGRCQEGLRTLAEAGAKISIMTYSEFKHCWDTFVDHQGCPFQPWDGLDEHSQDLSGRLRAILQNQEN
In short: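 HeLa cells stably expressing Vif and A3G-eYFP, 700 cells/well, incubated overnight at 37 deg C, then exposed to compound overnight at 37 deg C. Inhibition of Vif-mediated degradation read as increased yellow fluorescence (Ex 488/Em 500-530) by laser-scanning cytometry.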

[10] = qHTS Assay for Modulators of Human Peripheral Myelin Protein 22 (PMP22) Expression/Activity (AID 1967; active means well fitted curve in the direction sought with a large enough effect in the signal ratio; the % refers to the signal ratio); settings: Cell-based PMP22 reporter, dual-color luciferase ratio, 0% = compound-free control cells, mouse Pmp22 promoter in mouse Schwann cells; series mostly up to 115 µM
In short: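 Mouse MSC80 Schwann cells carrying Pmp22 promoter–green click beetle luciferase plus EF-alpha–red luciferase control, dosed 24 h at 37 °C. Dual-filter luminescence, overlap-corrected; %Activity from green/red ratio normalised to untreated cells, concentration-response curves fitted.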

[11] = target: Cytochrome P450 2C9 (Homo sapiens) (UniProt P11712); assay: qHTS Assay for Inhibitors and Substrates of Cytochrome P450 2C9 (AID 883); settings: recombinant CYP2C9, luciferin-H luminescence, 60 min; series mostly up to 57.1 µM; further: nearly all actives have a fitted effect of over 60% in size; further: potency means the concentration at half of the fitted maximal effect
Sequence of Cytochrome P450 2C9 (Homo sapiens) (P11712 whole entry, looked up): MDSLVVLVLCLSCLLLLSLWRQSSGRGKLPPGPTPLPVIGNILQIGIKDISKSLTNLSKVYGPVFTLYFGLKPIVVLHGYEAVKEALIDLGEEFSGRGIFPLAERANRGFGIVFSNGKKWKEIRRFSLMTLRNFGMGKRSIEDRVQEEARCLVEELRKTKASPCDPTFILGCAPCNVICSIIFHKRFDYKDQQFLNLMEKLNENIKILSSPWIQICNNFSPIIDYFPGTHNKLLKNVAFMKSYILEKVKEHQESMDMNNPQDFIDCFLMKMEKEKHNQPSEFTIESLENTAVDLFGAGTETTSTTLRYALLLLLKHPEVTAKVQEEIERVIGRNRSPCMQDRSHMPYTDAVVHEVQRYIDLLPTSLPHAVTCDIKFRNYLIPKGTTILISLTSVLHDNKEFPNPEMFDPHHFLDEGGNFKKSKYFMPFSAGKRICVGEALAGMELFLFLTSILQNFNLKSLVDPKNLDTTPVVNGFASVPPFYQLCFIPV
In short: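 10nM CYP2C9 + 100uM Luciferin-H (=KM), 25mM KPO4; cpd 10 min 37C; NADPH regen, 60 min 37C; stop/detect with P450 Glo-Buffer 20 min; luminescence. Norm. to 57uM sulphaphenazole as full inhibition.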

**Q.** With `CN1CCc2c(cc(O)c(O)c2Cl)C(c2cccc(Cl)c2)C1` (centres undefined) as the molecule, how does the outcome [1] read?
**A.** inactive

**Q.** What about the Potency [2] of the same molecule?
**A.** 5.01 µM (active)

**Q.** And the Potency [3]?
**A.** 5.01 µM (active)

**Q.** What about the Potency [4] of the same molecule?
**A.** 10 µM (active)

**Q.** What about the outcome [5] of the same molecule?
**A.** inactive

**Q.** What about the outcome [6] of the same molecule?
**A.** inactive

**Q.** For `C[n+]1cccc(C(=O)[O-])c1`, which outcome [7] is on record?
**A.** inactive

**Q.** Which outcome [1] does the source give for `C[C@@H](Oc1ccc(Oc2cnc3ccc(Cl)cc3n2)cc1)C(=O)O` here?
**A.** inactive

**Q.** And the Potency [4]?
**A.** inactive

**Q.** What about the outcome [5] of the same molecule?
**A.** inactive

**Q.** Which Potency [8] does the source give for `COc1ccccc1-c1nc(N(C)C)c2ccccc2n1` here?
**A.** 3.16 µM (active)

**Q.** With `O=C1C=CC2=C3c4cc(O)c(O)cc4CC3(O)COC2=C1O` (centres undefined) as the molecule, how does the outcome [9] read?
**A.** inactive

**Q.** Which results are given for `CC#C[C@]1(O)CC[C@H]2C3CCC4=CC(=O)CCC4=C3[C@@H](c3ccc(N(C)C)cc3)C[C@@]21C` (some centres undefined)?
**A.** Potency [2]: 3.98 µM (active); Potency [3]: 11.2 µM (active); Potency [4]: 10 µM (active)

**Q.** What does the source list for `CNC(=O)[C@H]1O[C@@H](n2cnc3c(N)ncnc32)[C@H](O)[C@H]1O`?
**A.** outcome [1]: inactive; Potency [2]: inactive; Potency [3]: inactive; Potency [4]: inactive; outcome [10]: inactive; outcome [6]: inactive

**Q.** With `CN1CCN(c2ncncc2-c2ccc(N(C)C)cc2)CC1` as the molecule, how does the activity change, negative = inhibition [11] read?
**A.** 36.5% [at 2.29 µM]

**Q.** With `CC(C)=CCC/C(C)=C/CC/C(C)=C/CC/C(C)=C/CC/C(C)=C/CC/C(C)=C/CC/C(C)=C/CC/C(C)=C/CC/C(C)=C/CO` as the molecule, how does the outcome [7] read?
**A.** inactive

**Q.** With `COc1ccc2c(c1OC)C(=O)OC2C1c2c(cc3c(c2OC)OCO3)CCN1C` (centres undefined) as the molecule, how does the outcome [1] read?
**A.** inactive

**Q.** What does the source list for `CCCC1O[C@@H]2C[C@H]3[C@@H]4CCC5=CC(=O)C=C[C@]5(C)C4[C@@H](O)C[C@]3(C)[C@]2(C(=O)CO)O1` (some centres undefined)?
**A.** outcome [1]: inactive; Potency [2]: 2.24 µM (active); Potency [3]: 3.16 µM (active); Potency [4]: 11.2 µM (active); outcome [6]: inactive

**Q.** With `CN(C)CCCO[C@H]1C([C@H](O)CO)O[C@@H]2OC(C)(C)O[C@@H]21` (some centres undefined) as the molecule, how does the outcome [1] read?
**A.** inactive

**Q.** What about the Potency [2] of the same molecule?
**A.** inactive

**Q.** What about the Potency [3] of the same molecule?
**A.** inactive

**Q.** And the Potency [4]?
**A.** inactive

**Q.** What about the outcome [10] of the same molecule?
**A.** inactive

**Q.** And the outcome [5]?
**A.** inactive

**Q.** What about the outcome [6] of the same molecule?
**A.** inactive

**Q.** For `Cc1ccccc1-c1nc(N2CCOCC2)c2ccccc2n1`, which activity change, negative = inhibition [11] is on record?
**A.** 14.3% [at 2.29 µM]

**Q.** Which Potency [11] does the source give for `COc1ccccc1CNc1ncnc2ccc(-c3ccccc3OC)cc12` here?
**A.** 794 nM (active)

**Q.** Which Potency [11] does the source give for `COc1ccccc1-c1ccc2ncnc(NCc3ccccc3)c2c1` here?
**A.** 501 nM (active)
